{"source": "ChEMBL document CHEMBL3988442", "about": "“University of Dundee, Small-Polar-MMV Screening Library” (2021)", "note": "About 900 (1.7%) of roughly 53,000 compounds showed an effect of 50% or more. This is one part of a sample in which strong results are shown more often than they occur.", "data": [{"system": "Mycobacterium tuberculosis", "test": "Cornell - Phenotypic assay to identify agents that inhibit growth of Mycobacterium tuberculosis", "assay_type": "functional", "set-up": "scale not given: direction of the effect not stated beside the values", "conditions": "10 mM as filed; unlikely as a test dose", "units": {"Percent Effect": "%"}, "values": [{"smiles": "Nc1cc(N2CCOCC(Cc3ccc4[nH]ccc4c3)C2)ncn1", "note": "(centres undefined)", "Percent Effect": 103.2}, {"smiles": "CNc1cccc(C2CN(C(=O)CNS(C)(=O)=O)CCO2)n1", "note": "(centres undefined)", "Percent Effect": -23.18}, {"smiles": "Cc1ncc2c(n1)CN(Cc1nc(-c3cccs3)no1)CC2", "Percent Effect": -6.861}, {"smiles": "CC(=O)Nc1nc(CN2CCn3c(C)nnc3C2)cs1", "Percent Effect": -12.41}, {"smiles": "O=C(NCC(Cc1cccc(F)c1)N1CCCC1=O)c1ccc(=O)[nH]n1", "note": "(centres undefined)", "Percent Effect": 14.14}, {"smiles": "Cc1cc2c(cc1Cl)C=CC1(CCN(C(=O)N3CCOCC3)CC1)O2", "Percent Effect": 23.79}, {"smiles": "CC(=O)N1CCCC1c1ccnc(Nc2cncnc2)n1", "note": "(centres undefined)", "Percent Effect": -12.16}, {"smiles": "CSc1[nH]c(=O)c(C(=O)N2CCCC2c2cccs2)cc1C#N", "note": "(centres undefined)", "Percent Effect": 17.36}, {"smiles": "Cc1nc(CNCc2cccc(OC34CCCN(CC3)C4)c2)n[nH]1", "note": "(centres undefined)", "Percent Effect": 22.09}, {"smiles": "CCc1ccc(NC(=O)C(C)N2CCN(Cc3ncc[nH]3)CC2)cc1", "note": "(centres undefined)", "Percent Effect": -0.1574}, {"smiles": "CC(C)c1ccc(CN2CCN(C(=O)c3cc(C4CC4)[nH]n3)CC2)cc1", "Percent Effect": -22.19}, {"smiles": "Cn1nc(CN2CCCN(C3CCCC3)CC2)c2c(Cl)cccc21", "Percent Effect": 60.03}, {"smiles": "Cc1ncc(-c2ccnc(NCCc3ccc(F)cc3)n2)c(=O)[nH]1", "Percent Effect": -5.112}, {"smiles": "COc1ccccc1C1CC(=O)Nc2c1c(=O)[nH]n2C(C)C", "note": "(centres undefined)", "Percent Effect": 7.683}, {"smiles": "Cc1nn(C)c(C)c1S(=O)(=O)NCCn1ccc(-c2cccs2)n1", "Percent Effect": -2.587}, {"smiles": "COc1ccc2c3c1CN(C(C)=O)CC3=CC(C)(C)CO2", "Percent Effect": 9.21}, {"smiles": "CCC(C)N1CCc2nc(N3CCCC3)nc(NC(C)C)c2C1", "note": "(centres undefined)", "Percent Effect": -13.77}, {"smiles": "CC(=O)N1CCN(c2cc(C)ncn2)CC(CO)C1", "note": "(centres undefined)", "Percent Effect": 21.65}, {"smiles": "CN(C)c1ncc(NC(=O)N2CCC(CN3CCCC3)C2)cn1", "note": "(centres undefined)", "Percent Effect": -23.44}, {"smiles": "CCN(C(=O)c1ccc2c(c1)OCO2)C1CC(=O)NC1=O", "note": "(centres undefined)", "Percent Effect": -9.897}, {"smiles": "CCc1c(C)nc2cc(C3CCN(Cc4ccc(F)cc4)C3)nn2c1O", "note": "(centres undefined)", "Percent Effect": -30.4}, {"smiles": "NC(=O)NCC(=O)N1CCCC(OCc2cccnc2)C1", "note": "(centres undefined)", "Percent Effect": -45.31}, {"smiles": "O=C1CC(N2CCN(c3ccc(O)cc3)CC2)C(=O)N1Cc1cccs1", "note": "(centres undefined)", "Percent Effect": 104.3}, {"smiles": "O=C(NCc1ccco1)[C@@H]1CCO[C@@H]2CCN(c3ncccn3)C[C@@H]21.O=C(O)C(F)(F)F", "Percent Effect": -22.51}, {"smiles": "Cn1cccc1C(O)CNC(=O)c1cccc(Cl)c1", "note": "(centres undefined)", "Percent Effect": 49.37}, {"smiles": "CCCN1C[C@H]2CC[C@@H]1CN(Cc1cccc(-n3cccn3)c1)C2", "Percent Effect": 9.471}, {"smiles": "CCC(=O)N1CCC(c2nc(N3CCCC3)ncc2S(C)(=O)=O)CC1", "Percent Effect": -19.63}, {"smiles": "Cc1cccc(CN(Cc2ccccn2)Cc2ncc(C(C)(C)C)o2)c1", "Percent Effect": 69.04}, {"smiles": "CNC(C)Cc1ccccc1Sc1ccc(O)cc1.Cl", "note": "(centres undefined)", "Percent Effect": 105.4}, {"smiles": "CC(=O)N1CC(c2n[nH]c3ncccc23)C1", "Percent Effect": -13.82}, {"smiles": "CCCC(=O)N(CCN1CCOCC1)c1nc2c(OC)ccc(C)c2s1.Cl", "Percent Effect": -1.479}, {"smiles": "O=C(Cc1ccccc1)NCc1ccc(-c2ccccc2C(=O)O)cn1", "Percent Effect": 48.74}, {"smiles": "Cc1ccc(CN(CCCn2ccnc2)Cc2cccs2)s1.O=C(O)CC(O)(CC(=O)O)C(=O)O", "Percent Effect": 40.45}, {"smiles": "CCCn1ncc(-c2ccnc(NC3CCCc4ccccc43)n2)c1C", "note": "(centres undefined)", "Percent Effect": 50.48}, {"smiles": "CCC(CN1CCOCC1)n1cncc1-c1ccc2c(c1)CCN2CC.Cl", "note": "(centres undefined)", "Percent Effect": 11.86}, {"smiles": "Cc1cc(-c2cnc(NC3CCCC3)nc2-c2ccc(C)o2)on1", "Percent Effect": 92.52}, {"smiles": "Nc1nccc(C2CN(Cc3ccc(-c4ccccc4C(=O)O)o3)C2)n1", "Percent Effect": 40.18}, {"smiles": "Cc1ocnc1CNC(=O)Nc1ccc(N2CCOC(C)C2)cc1", "note": "(centres undefined)", "Percent Effect": 104}, {"smiles": "Cl.Cl.O=C1NC2(CCNCC2)CC1c1ccncc1", "note": "(centres undefined)", "Percent Effect": -12.16}, {"smiles": "Cc1occc1C(=O)N1CCCC(C2=Nc3ccccc3S(=O)(=O)N2)C1", "note": "(centres undefined)", "Percent Effect": 60.62}, {"smiles": "CC1CCCN(C(=O)c2nnn(-c3ccc(C(F)(F)F)cc3)n2)C1", "note": "(centres undefined)", "Percent Effect": 77.62}, {"smiles": "COc1ccc(-c2nc(CNC(C)Cn3cccn3)cs2)cc1", "note": "(centres undefined)", "Percent Effect": 49.5}, {"smiles": "Fc1cccc(CN2CCC[C@H](Cn3nnc(-c4ccccn4)n3)C2)c1", "Percent Effect": 14.75}, {"smiles": "Cc1noc(NC(=O)c2cccc(Br)c2)n1", "Percent Effect": 106.3}, {"smiles": "Fc1ccc(C(NCc2nnc(C3CC3)o2)C2CCC2)cc1", "note": "(centres undefined)", "Percent Effect": 14.86}, {"smiles": "C1CCN(CCN2CCCCC2C2OCCO2)CC1", "note": "(centres undefined)", "Percent Effect": 10.52}, {"smiles": "O=C(NC1CC1)[C@H]1CN(Cc2ccccc2)C[C@@H]1C(=O)c1ccccc1", "Percent Effect": 30.86}, {"smiles": "CC(C)(C)n1ncc(NCc2ccccc2)c(Cl)c1=O", "Percent Effect": -56.94}, {"smiles": "COc1cc(C2C3=C(COC3=O)Nc3[nH]nc(C)c32)cc(Br)c1O", "note": "(centres undefined)", "Percent Effect": 101.5}, {"smiles": "Cc1cc(N2CCC(CO)(CC3CCCCO3)CC2)c2ccccc2n1", "note": "(centres undefined)", "Percent Effect": 0.8134}, {"smiles": "CCC1c2ccccc2CCN1CCNS(C)(=O)=O", "note": "(centres undefined)", "Percent Effect": -0.3963}, {"smiles": "Cc1cnn(CCNCc2ccc(OCc3cccnc3)cc2)c1", "Percent Effect": -17.94}, {"smiles": "Cc1cnn(Cc2ccc(NC(=O)N[C@@H]3C=C[C@H](CO)C3)cc2)c1", "Percent Effect": 20.48}, {"smiles": "CN(C1CCCCC1)S(=O)(=O)N1CCN(Cc2ccon2)CC1", "Percent Effect": 27.01}, {"smiles": "Cn1cc(CNC2CCCOc3c2ccc2ccccc32)cn1", "note": "(centres undefined)", "Percent Effect": 52.41}, {"smiles": "CCOCc1cnc2n1CCN(C(=O)c1cccc3c1OCCO3)C2C", "note": "(centres undefined)", "Percent Effect": -10.91}, {"smiles": "Cc1cccnc1[C@H](C)Nc1nc(-c2cccnc2)nc2c1CNC2", "Percent Effect": 56.46}, {"smiles": "O=C(Cc1ccn[nH]1)N1CCc2cc(Br)sc2C1", "Percent Effect": 17.86}, {"smiles": "CSc1nsc(SCC(=O)c2cc3c(cc2Cl)NC(=O)C3)n1", "Percent Effect": 71.22}, {"smiles": "Cc1cnc(C(=O)N2CCC3(CCN3Cc3ccc(F)cc3)C2)cn1.O=C(O)C(F)(F)F", "note": "(centres undefined)", "Percent Effect": -0.7224}, {"smiles": "CCCn1nccc1C(=O)Nc1ncc(C)s1", "Percent Effect": 29.79}, {"smiles": "COc1ccc(N2CCC(NCc3csc(C(C)C)n3)CC2)cc1", "Percent Effect": 77.68}, {"smiles": "Cc1cc(N2CCC(Cc3ccccc3)CC2)nc(-c2ccncc2)n1", "Percent Effect": 82.9}, {"smiles": "Cc1cccc(C(=O)NCCNS(=O)(=O)c2cccs2)c1C", "Percent Effect": 27.49}, {"smiles": "Cc1nc(NCc2ccc(C)o2)cc(C2CCNCC2)n1", "Percent Effect": -17.21}, {"smiles": "O=C(NC1CCC1)C1=NOC2(CCN(Cc3ccccc3)C2)C1", "note": "(centres undefined)", "Percent Effect": -9.005}, {"smiles": "CC1N(c2cnn(C)c2)C(=O)COC12CCN(Cc1ccco1)CC2.O=C(O)C(F)(F)F", "note": "(centres undefined)", "Percent Effect": 2.626}, {"smiles": "O=C(c1ccnnc1)N1CC[C@@H](O)[C@@H]1Cc1ccccc1", "Percent Effect": -23.76}, {"smiles": "O=C(c1cnc(-c2cccs2)s1)N1CCCC(n2ccnc2)C1", "note": "(centres undefined)", "Percent Effect": 6.926}, {"smiles": "Cc1noc(C)c1CNCc1nn(-c2ccccc2)c2c1CCC2", "Percent Effect": -25.17}, {"smiles": "COc1ccc(C(=O)N2CCCC(C)C2)cc1F", "note": "(centres undefined)", "Percent Effect": -4.81}, {"smiles": "Cc1nn(C)cc1-c1cc(C(F)(F)F)n(CCCN)n1", "Percent Effect": -15.46}, {"smiles": "O=C(CCN1CCCO1)N1CC[C@@H](c2ccc3ccccc3c2)[C@H](O)C1", "Percent Effect": 5.243}, {"smiles": "CS(=O)(=O)N1CCC(CNC(=O)c2cnccn2)CC1", "Percent Effect": -29.61}, {"smiles": "COc1ccc(-c2nc(CN3CC(n4cccn4)C3)no2)cc1", "Percent Effect": 15.06}, {"smiles": "Cn1cc(NS(=O)(=O)c2ccc(OC(F)(F)F)cc2)ccc1=O", "Percent Effect": -35.35}, {"smiles": "NC(=O)C1CCN(C(=O)NCc2ccc(-c3ccn[nH]3)cc2)CC1", "Percent Effect": -27.61}, {"smiles": "O=C(c1cc(COc2ccc3c(c2)OCO3)[nH]n1)N1CCCC(O)C1", "note": "(centres undefined)", "Percent Effect": 44.89}, {"smiles": "Cc1noc(C)c1-c1ccc(C2CCCN2C(=O)c2cnn(C)c2)nc1", "note": "(centres undefined)", "Percent Effect": 1.498}, {"smiles": "O=C(C1CCOC1)N1C[C@@H]2CCN(C(=O)c3cscn3)[C@@H]2C1", "note": "(some centres undefined)", "Percent Effect": -35.62}, {"smiles": "CCCn1cc(-c2ccnc(NC3CCc4ccccc43)n2)c(C)n1", "note": "(centres undefined)", "Percent Effect": 36.22}, {"smiles": "Cc1cc(N(C)C)nc(C2(C)CCCNC2)n1", "note": "(centres undefined)", "Percent Effect": -30.33}, {"smiles": "c1cc(CN2CCCC2c2noc(C3CC3)n2)on1", "note": "(centres undefined)", "Percent Effect": -61.35}, {"smiles": "Cc1nn(C)c(C)c1C1CCCN1CCCc1nc2ccccc2o1", "note": "(centres undefined)", "Percent Effect": 65.17}, {"smiles": "O=C(Nc1ccnn1C1CCCC1)c1ccc(NC2CC2)nc1", "Percent Effect": 16.19}, {"smiles": "CCN(CC)C(=O)c1ccc(NC(=O)CNc2ccc(Br)cc2F)cc1", "Percent Effect": -14.15}, {"smiles": "Cc1cc(C(=O)N2CCN(c3ncc4c(n3)CCOC4)CC2)sc1C", "Percent Effect": 45.6}, {"smiles": "FC(F)c1nnc2ccc(N3CCC4(CCCCC4)C3)nn12", "Percent Effect": 52.01}, {"smiles": "CNc1cc(C)nc(-c2cc(NC3CCNCC3)nc3[nH]ccc23)n1", "Percent Effect": 12.28}, {"smiles": "COc1cc(C(=O)NS(=O)(=O)c2cccc(C#N)c2)ccc1C", "Percent Effect": 15.37}, {"smiles": "FC1(F)CCN(Cc2ccncc2)CC12CCN(c1cccnc1)C2.O=C(O)C(F)(F)F.O=C(O)C(F)(F)F.O=C(O)C(F)(F)F", "note": "(centres undefined)", "Percent Effect": 6.416}, {"smiles": "CC(C)OCCC(=O)NCCc1csc(N2CCCC2)n1", "Percent Effect": -16.85}, {"smiles": "O=C(Nc1nc2c(s1)CN(S(=O)(=O)C1CC1)CC2)c1ccc(Cl)s1", "Percent Effect": 7.24}, {"smiles": "Cc1nc(-c2ccc(CO)cc2)cc(C2CCNCC2)n1.Cl", "Percent Effect": 12.1}, {"smiles": "CN(C)c1nc2c(c(N3CCc4ccccc4C3)n1)CCNC2", "Percent Effect": 60.07}, {"smiles": "CCOC(=O)C1CCN(C(=O)c2cc(F)ccc2-n2cnnn2)CC1", "Percent Effect": -0.0971}, {"smiles": "FC(F)(F)c1cc(C2CCCN(c3ncccn3)C2)n2ccnc2n1", "note": "(centres undefined)", "Percent Effect": 58.69}, {"smiles": "COc1ccc(C(C)NCCc2ccc(NC(C)=O)cc2)cc1F", "note": "(centres undefined)", "Percent Effect": -10.02}, {"smiles": "CN1CCCN(C(=O)c2cnsn2)c2cc(Cl)ccc21", "Percent Effect": 23.17}, {"smiles": "Cc1ccc(C(=O)N2CCSCC2)cc1NC(C)C", "Percent Effect": 8.4}, {"smiles": "Cc1cnn(CCCNCc2csc(COc3ccccc3)n2)c1", "Percent Effect": 86.59}, {"smiles": "Cc1nn(CC(=O)N2CCN(c3ccc(F)cc3)CC2)c(C)c1Cl", "Percent Effect": -1.208}, {"smiles": "Cc1cc(C)n(CC2CN(CCC(=O)NC3CCCCC3)CCO2)n1", "note": "(centres undefined)", "Percent Effect": -4.136}, {"smiles": "CC(=O)NC1CCN(C(=O)Nc2cccc(C(F)(F)F)c2)CC1", "Percent Effect": 20.69}]}]}
